Laboratory results as given in ChEMBL document CHEMBL3988442, “University of Dundee, Small-Polar-MMV Screening Library” (2021).
For some assays here: Results with a measured potency or affinity are listed apart.

Tests used:
Set-up in all cases: scale not given: direction of the effect not stated beside the values
[1] = biological target: Protein translocase subunit SecA (Escherichia coli (strain K12)) (UniProt P10408); test: Assay to Identify E. coli SecA ATPase Inhibitors; type: functional; details: 30 µM
Sequence of Protein translocase subunit SecA (Escherichia coli (strain K12)) (P10408 whole entry): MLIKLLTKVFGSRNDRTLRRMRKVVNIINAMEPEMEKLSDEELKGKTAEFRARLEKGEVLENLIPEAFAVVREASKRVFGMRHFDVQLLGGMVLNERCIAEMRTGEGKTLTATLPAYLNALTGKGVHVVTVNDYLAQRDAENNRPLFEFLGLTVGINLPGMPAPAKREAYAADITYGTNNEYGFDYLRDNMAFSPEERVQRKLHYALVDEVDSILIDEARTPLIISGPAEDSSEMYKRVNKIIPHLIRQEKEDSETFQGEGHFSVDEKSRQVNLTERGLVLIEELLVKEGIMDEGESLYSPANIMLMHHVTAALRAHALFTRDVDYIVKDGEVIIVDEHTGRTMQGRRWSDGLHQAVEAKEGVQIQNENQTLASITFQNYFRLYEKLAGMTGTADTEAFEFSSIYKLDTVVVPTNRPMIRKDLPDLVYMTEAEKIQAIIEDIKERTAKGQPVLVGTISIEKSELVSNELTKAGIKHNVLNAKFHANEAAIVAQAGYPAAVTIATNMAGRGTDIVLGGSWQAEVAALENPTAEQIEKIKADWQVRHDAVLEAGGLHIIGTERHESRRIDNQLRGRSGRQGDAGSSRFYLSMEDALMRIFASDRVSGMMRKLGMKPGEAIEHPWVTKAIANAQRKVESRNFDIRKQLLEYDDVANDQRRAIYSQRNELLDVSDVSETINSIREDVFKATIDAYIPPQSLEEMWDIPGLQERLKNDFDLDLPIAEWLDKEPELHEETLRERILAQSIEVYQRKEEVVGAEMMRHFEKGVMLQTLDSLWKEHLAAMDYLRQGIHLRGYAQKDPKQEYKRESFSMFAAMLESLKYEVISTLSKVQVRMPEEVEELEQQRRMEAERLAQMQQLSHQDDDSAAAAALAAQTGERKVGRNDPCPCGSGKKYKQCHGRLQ

[2] = biological target: T1, Ubiquitin-activating enzyme e1, putative (Leishmania donovani (strain BPK282A1)) (UniProt E9BSI1); test: Leishmania donovani Ubiquitin Activating Enzyme (LdE1); type: functional; details: 30 µM
T1 sequence (whole entry): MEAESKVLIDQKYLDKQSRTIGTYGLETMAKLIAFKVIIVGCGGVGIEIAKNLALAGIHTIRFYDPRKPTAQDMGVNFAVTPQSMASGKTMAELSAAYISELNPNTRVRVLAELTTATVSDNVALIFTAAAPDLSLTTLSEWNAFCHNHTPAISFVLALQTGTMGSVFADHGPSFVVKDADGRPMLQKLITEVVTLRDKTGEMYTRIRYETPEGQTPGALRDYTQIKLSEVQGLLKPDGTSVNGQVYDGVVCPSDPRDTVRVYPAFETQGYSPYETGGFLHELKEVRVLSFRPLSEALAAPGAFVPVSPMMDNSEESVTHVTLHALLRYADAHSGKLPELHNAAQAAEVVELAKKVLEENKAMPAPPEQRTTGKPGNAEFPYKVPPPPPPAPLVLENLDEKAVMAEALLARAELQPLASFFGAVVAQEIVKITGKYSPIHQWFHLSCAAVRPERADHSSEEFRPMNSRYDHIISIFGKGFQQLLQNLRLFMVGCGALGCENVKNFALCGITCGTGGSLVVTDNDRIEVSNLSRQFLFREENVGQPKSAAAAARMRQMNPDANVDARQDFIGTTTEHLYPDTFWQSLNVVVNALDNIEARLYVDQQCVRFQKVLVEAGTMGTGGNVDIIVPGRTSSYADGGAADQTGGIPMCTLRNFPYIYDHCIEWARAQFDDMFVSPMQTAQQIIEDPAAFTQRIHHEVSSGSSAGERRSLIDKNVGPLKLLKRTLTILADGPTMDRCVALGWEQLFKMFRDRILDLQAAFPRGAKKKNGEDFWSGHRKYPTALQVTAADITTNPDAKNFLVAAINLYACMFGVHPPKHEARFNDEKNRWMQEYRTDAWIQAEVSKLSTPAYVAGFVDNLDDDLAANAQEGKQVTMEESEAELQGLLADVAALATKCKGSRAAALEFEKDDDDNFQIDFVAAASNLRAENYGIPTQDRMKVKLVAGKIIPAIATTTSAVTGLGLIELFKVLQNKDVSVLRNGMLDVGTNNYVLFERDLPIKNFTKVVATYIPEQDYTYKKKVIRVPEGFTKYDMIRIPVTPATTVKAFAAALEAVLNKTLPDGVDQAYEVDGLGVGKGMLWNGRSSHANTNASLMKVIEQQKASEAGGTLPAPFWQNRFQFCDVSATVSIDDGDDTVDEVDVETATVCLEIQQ

[3] = biological target: AMP-activated protein kinase, AMPK (Homo sapiens) (UniProt P54646+O43741+P54619+Q9UGJ0+Q9Y478+Q13131+Q9UGI9); test: AMP-dependent Kinase enzyme assay. An in vitro enzyme assay that detects ADP turnover that is directly proportional to AMPK activity. This uses naive AMPK that is activated during the assay with MK-8722; type: functional; details: 30 µM
[4] = biological target: Sialic acid-binding Ig-like lectin 9 (Homo sapiens) (UniProt Q9Y336); test: Hs-Siglec9 ALPHAscreen SOP 20170721; details: 10 µM
Sequence of Sialic acid-binding Ig-like lectin 9 (Homo sapiens) (Q9Y336 whole entry): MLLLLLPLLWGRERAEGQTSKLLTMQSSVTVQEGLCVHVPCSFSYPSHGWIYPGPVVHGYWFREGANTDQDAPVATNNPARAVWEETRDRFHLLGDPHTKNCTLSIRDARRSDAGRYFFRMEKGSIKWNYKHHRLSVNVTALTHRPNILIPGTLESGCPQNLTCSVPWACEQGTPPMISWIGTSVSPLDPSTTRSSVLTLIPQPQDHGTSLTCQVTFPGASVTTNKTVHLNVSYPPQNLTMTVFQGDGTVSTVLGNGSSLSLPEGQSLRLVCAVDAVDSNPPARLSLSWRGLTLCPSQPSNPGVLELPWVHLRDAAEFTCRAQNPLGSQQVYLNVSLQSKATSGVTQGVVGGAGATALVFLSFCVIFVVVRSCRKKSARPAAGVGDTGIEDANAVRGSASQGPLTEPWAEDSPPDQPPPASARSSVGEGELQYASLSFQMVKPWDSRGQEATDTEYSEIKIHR

Trypanosoma cruzi = test: Trypanosoma cruzi phosphomannomutase and mannose-1-phosphate guanylyltransferase assay; type: functional; details: 10 µM
[5] = biological target: T2, Arginase-2, mitochondrial (Homo sapiens) (UniProt P78540); test: in vitro enzyme assay to detect the production of urea directly proportional to the activity of Arginase II; type: functional; details: 33.3 µM; note: in the data most compounds retested in dose-response had high values
T2 sequence (whole entry): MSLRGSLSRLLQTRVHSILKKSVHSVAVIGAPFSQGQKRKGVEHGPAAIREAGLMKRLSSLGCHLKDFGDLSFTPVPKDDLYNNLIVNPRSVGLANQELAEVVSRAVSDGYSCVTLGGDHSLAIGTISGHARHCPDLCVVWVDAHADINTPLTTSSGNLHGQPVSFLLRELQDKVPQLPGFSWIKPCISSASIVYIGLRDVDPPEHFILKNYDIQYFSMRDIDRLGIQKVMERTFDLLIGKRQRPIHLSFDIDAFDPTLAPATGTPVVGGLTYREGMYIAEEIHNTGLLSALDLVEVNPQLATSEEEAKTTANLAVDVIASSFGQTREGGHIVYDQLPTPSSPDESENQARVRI

[6] = biological target: T3, Proteasome subunit beta (Trypanosoma cruzi) (UniProt O96673); test: Trypanosoma cruzi proteasome chymotrypsin-like activity (TcProtChymo) assay.; note: in the data most compounds retested in dose-response had high values; type: functional; details: 9.37 µM
T3 sequence (whole entry): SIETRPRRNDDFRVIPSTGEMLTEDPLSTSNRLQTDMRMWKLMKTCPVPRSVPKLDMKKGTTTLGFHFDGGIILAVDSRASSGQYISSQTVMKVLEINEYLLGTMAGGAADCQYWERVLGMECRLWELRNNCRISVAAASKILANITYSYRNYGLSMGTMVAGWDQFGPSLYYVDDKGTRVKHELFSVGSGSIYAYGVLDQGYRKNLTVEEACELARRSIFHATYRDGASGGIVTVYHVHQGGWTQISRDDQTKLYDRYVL

Homo sapiens = species on record: Homo sapiens; test: To identify inhibition of the IFN signalling (Jak-Stat) pathway via expression of an eGFP reporter gene under the control of an IFN-stimulated response element (ISRE) containing MxA promoter.; type: functional; details: 30 µM
[7] = biological target: T4, Tyrosyl-tRNA synthetase, putative (Trypanosoma cruzi (strain CL Brener)) (UniProt Q4DSP6); test: Trypanosoma cruzi tyrosyl tRNA synthetase (TcYRS) _High Tyrosine SOP; type: functional; details: 30 µM; note: in the data most compounds retested in dose-response had high values
T4 sequence (whole entry): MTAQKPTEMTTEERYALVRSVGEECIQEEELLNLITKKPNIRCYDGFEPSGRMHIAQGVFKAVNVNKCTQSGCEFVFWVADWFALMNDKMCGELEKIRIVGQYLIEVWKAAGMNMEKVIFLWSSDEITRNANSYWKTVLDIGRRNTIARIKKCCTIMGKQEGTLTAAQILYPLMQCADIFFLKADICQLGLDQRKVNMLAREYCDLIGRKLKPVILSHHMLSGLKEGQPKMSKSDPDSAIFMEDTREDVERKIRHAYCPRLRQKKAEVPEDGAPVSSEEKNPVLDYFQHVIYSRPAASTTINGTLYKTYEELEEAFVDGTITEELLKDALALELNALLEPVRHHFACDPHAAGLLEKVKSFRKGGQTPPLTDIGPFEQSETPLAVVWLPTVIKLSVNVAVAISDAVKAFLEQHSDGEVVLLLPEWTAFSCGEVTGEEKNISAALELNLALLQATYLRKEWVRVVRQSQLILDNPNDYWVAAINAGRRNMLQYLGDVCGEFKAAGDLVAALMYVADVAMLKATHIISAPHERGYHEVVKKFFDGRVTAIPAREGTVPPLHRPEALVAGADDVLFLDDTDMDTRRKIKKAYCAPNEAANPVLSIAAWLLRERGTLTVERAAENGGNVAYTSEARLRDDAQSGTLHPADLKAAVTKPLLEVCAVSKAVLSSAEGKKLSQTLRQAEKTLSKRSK

[8] = biological target: T4, Tyrosyl-tRNA synthetase, putative (Trypanosoma cruzi (strain CL Brener)); test: Trypanosoma cruzi tyrosyl tRNA synthetase (TcYRS) SOP; type: functional; details: 30 µM
[9] = biological target: Chromo domain-containing protein 1 (Saccharomyces cerevisiae (strain ATCC 204508 / S288c) (Baker's yeast)) (UniProt P32657); test: ScCHD-1 Enzyme Inhibition Assay; type: functional; details: 30 µM; note: in the data most compounds retested in dose-response had high values
Sequence of Chromo domain-containing protein 1 (Saccharomyces cerevisiae (strain ATCC 204508 / S288c) (Baker's yeast)) (P32657 whole entry, the tested form may be a part): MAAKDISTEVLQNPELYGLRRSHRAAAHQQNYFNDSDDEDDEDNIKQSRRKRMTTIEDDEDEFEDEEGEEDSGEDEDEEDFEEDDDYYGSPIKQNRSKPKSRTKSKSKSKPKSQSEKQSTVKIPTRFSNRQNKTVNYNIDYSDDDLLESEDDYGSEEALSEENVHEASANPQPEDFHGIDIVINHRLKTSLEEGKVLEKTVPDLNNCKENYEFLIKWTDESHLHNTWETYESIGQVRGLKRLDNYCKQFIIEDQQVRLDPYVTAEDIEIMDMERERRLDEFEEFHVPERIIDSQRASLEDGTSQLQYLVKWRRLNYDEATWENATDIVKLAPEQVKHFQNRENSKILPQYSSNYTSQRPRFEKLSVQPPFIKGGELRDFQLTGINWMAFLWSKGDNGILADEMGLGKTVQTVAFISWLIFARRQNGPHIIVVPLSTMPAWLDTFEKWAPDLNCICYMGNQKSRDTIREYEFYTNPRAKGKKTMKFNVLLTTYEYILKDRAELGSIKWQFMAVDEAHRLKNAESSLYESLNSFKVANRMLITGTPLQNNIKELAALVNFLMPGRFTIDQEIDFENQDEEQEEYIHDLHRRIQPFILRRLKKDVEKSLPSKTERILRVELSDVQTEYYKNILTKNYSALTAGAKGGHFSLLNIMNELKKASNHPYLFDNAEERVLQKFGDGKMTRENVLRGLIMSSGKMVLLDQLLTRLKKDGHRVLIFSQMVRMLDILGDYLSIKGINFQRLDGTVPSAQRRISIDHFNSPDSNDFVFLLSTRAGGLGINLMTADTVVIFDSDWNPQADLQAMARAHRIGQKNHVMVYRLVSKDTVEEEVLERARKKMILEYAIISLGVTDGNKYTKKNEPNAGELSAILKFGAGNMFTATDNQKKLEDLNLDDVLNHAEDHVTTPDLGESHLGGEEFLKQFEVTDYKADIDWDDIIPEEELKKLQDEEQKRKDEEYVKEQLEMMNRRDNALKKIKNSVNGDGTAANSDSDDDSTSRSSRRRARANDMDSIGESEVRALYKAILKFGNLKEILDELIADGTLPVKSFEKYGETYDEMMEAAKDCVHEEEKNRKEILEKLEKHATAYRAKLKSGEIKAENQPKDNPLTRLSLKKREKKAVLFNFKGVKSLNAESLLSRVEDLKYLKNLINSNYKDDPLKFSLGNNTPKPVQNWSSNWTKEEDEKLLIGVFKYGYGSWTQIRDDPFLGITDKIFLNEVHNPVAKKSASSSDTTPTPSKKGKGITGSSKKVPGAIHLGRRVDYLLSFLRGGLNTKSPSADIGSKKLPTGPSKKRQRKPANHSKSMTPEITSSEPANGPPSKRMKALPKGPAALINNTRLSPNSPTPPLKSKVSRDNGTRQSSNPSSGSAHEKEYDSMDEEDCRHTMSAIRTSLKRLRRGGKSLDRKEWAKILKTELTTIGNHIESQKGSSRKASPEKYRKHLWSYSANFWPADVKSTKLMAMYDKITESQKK

SMILES | Percent Effect [1] | Percent Effect [2] | Percent Effect [3] | Percent Effect [4] | Percent Effect (Trypanosoma cruzi) | Percent Effect [5] | Percent Effect [6] | Percent Effect (Homo sapiens) | Percent Effect [7] | Percent Effect [8] | Percent Effect [9]
Fc1ccccc1CN1C[C@@H](OCc2ccncc2)[C@H]2OCCC[C@H]21 | -4.8% | 10.4% | 6.84% | 10.2% | 4.62% | -13.8% | 5.49% | 6.56% | 7.53% | 16.1% | -1.04%
COc1cc(CN(C)C(=O)Cc2c(C)nn(C)c2C)ccc1OC(F)F | 3.46% | -9.72% | -6.03% | -7.7% | -5.15% | 3.09% | 20.2% | 55.5% | 5.26% | 10.3% | 0.343%
CCN(CC)C(=O)CCNC(=O)Cc1nc(-c2ccco2)oc1C | -7.31% | -2.67% | -3.57% | -1.71% | -5.75% | -0.521% | 17.3% | -3.68% | -1.64% | 3.7% | -7.39%
COc1ccc(NC(=O)c2ccc[nH]2)c(N2CCN(C(C)=O)CC2)n1 | -1.32% | 10.8% | -4.59% | -2.38% | 0.781% | 37.1% | 7.18% | -7.2% | 6.93% | 13.4% | -6.01%
CC(C)c1nn(C)c(N(C)C)c1CNCCC(=O)N(C)C | -2.63% | 0% | -11.4% | -2.27% | 2.15% | 0.719% | 5.16% | -16.3% | -0.493% | 3.7% | 0.33%
Nc1nc(C2CCN(C(=O)c3cncs3)CC2)cs1 | -7.01% | 12.2% | 9.81% | 5.35% | 1.38% | 0.232% | 3.59% | -3.51% | 3.23% | 11.7% | -8.22%
Cc1ccc(CN2CCc3ncnc(C4CC4)c3CC2)s1 | 1.05% | 5.33% | 5.76% | -4.5% | -5.41% | -54.3% | 6.15% | 43.3% | 8.33% | 12.5% | -7.16%
CCS(=O)(=O)N1CC[C@H](OC)[C@@H]1Cc1ccncc1 | -2.5% | 13.5% | -1.61% | -11.3% | -4.59% | -9.87% | 15.3% | 7.61% | 0% | 7.69% | -5.24%
CC(C)c1cc(NC(=O)CN2CCc3cncnc3C2)on1 | -5.41% | 10.4% | -22.4% | 3.99% | 1.31% | -5.34% | 4.39% | -5.17% | 16.5% | 21.9% | -6.84%
FC(F)(F)Cn1ccnc1CN1CCOC(Cn2cccn2)C1 (configuration not stated) | -5.79% | 6.33% | 6.8% | 1.11% | -2.36% | -1.5% | 1.54% | 13.3% | 1.04% | 15.2% | -6.67%
O=C(C[C@@H]1COC[C@H]2CN(Cc3ccc(F)cc3)C[C@@H]12)N1CCCCO1 | -4.42% | 6.67% | 4.91% | 6.17% | -2.36% | -0.176% | 16.1% | 19% | 2.12% | 7.69% | -5.03%
O=C(CC1CC1)N1CCn2cc(Cn3cncn3)nc2C1 | -2.33% | 10.4% | 4.72% | 3.11% | -4.04% | -13.6% | 10.8% | 2.39% | 3.17% | 11.5% | -6.64%
Cc1cc(NC(=O)CN2CCOC(Cn3cccn3)C2)n(C)n1 (configuration not stated) | -5.44% | 0% | 5.74% | -1.25% | 1.27% | -1.05% | -1.86% | 15.9% | 2.86% | 9.41% | -16.3%
O=C(C1CCOCC1)N1C[C@@H]2[C@@H](C1)OCC(=O)N2Cc1ccncc1 | -1.9% | -2.74% | -1.14% | 7.63% | 1.19% | -0.399% | 4.2% | 2.13% | 2.08% | -6.17% | -1.66%
Cc1cnc(CN2CCC(N(C)Cc3nnc(C4CC4)n3C)C2)cn1 (configuration not stated) | -4.85% | 0% | 1.39% | -3.06% | -0.0978% | 2.73% | 8.67% | -19.5% | 6.45% | 8.64% | -2.52%
CNC(=O)[C@@]12CCO[C@@H]1CCN(Cc1scnc1C)C2 | 3.6% | 7.79% | 9.91% | -13.5% | -7.4% | 7.1% | 20.4% | 5.25% | 5.29% | 6.41% | -8.35%
Cc1noc(C)c1CCC(=O)N1CCCN(Cc2cscn2)CC1 | -1.71% | 13.2% | -5.71% | -4.5% | -3.76% | 6.9% | 21.1% | 23% | 8.33% | 17.1% | -10.5%
Cn1cc(C[C@H]2[C@H](N3CCOCC3)CCN2C(=O)c2ccco2)cn1 | -7.84% | 5.33% | 7.06% | -0.822% | -7.09% | -0.699% | 7.49% | 21.2% | 2.13% | 6.41% | -4.64%
COc1ccc(-c2noc(CN3CCOCC3C)n2)cc1OC (configuration not stated) | -2.2% | 18.9% | -11.1% | 15.8% | 0.0943% | -6.81% | 8.83% | 28.9% | 5.42% | 16.1% | -11%
CN1CCN(C(=O)c2ccc(=O)n(C)c2)Cc2ccccc21 | -3.95% | -16.2% | -7.07% | 15.3% | 3.62% | -4.25% | 0.539% | 5.67% | 3.96% | 18.3% | -2.09%
CN(CCO)C(=O)c1coc(CN2CCN(c3ccccc3F)CC2)n1 | -2.04% | 13.3% | -1.48% | 17.7% | -0.0974% | 49.5% | 20.2% | 11.4% | 6.01% | 21% | 97.1%
Cc1cn2nc(N3CCCC3Cn3nc(C)cc3C)sc2n1 (configuration not stated) | -2.86% | 6.33% | 3.5% | 0.585% | 1.74% | -0.645% | 9.43% | 19.6% | 4.17% | 7.59% | -20%
